Compound activity as filed in PubChem.
Pol beta inh: blocks human DNA polymerase beta activity; P06746; Pol beta primer extension/strand displacement, fluorescence kinetic; Potency, µM (series often up to 114 µM), most hits filed as inhibitors; hit rate 1.3% among 340,000; AID 485314
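Homogeneous kinetic assay of primer extension and strand displacement by 10 nM Pol beta, preincubated 15 min at room temperature with compound before 50 nM substrate (final) was added. Read at 0 and 10 min; four-parameter Hill fit.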
POLH inh: DNA polymerase eta (human) inhibition; Potency, µM (series often up to 114 µM), hits mostly inhibitors; hit rate 1.2% among 390,000; recombinant Pol eta, fluorescent DNA replication assay; Q9Y253
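Fluorescent replication assay: 50 nM final substrate added after a 15 min room-temperature compound preincubation with 10 nM enzyme. Signal taken at 0 min and again at 10 min.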
GCN5L2 inh: GCN5L2 (KAT2A) acetyltransferase inhibition | Q92830 | AID 504327 | Potency, µM (titrated, usually from 58.9 µM), hits mostly inhibitors | GCN5L2 HAT assay, ThioGlo1 CoA-SH fluorescence | hit rate 0.21% among 390,000
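Enzyme at 20nM final was mixed with library compounds for 15 min at room temperature. Peptide H3(1-25) at 75uM, acetyl-CoA at 70uM and ThioGlo1 at 50uM were then added. Plates were read immediately and after 20 min (Ex340nm/Em540nm).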
Pol kappa inh: blocks human DNA polymerase kappa activity | Q9UBT6 | purified Pol kappa, fluorescent DNA synthesis assay, 10 min | Potency, µM (series often up to 107 µM), actives largely listed as inhibitors | hit rate 0.53% among 400,000
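50 nM final substrate added after 15 min RT preincubation of 10 nM Pol kappa with compound; fluorescence read at 0 and 10 min.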
Pol iota inh: DNA polymerase iota (human) inhibition; hit rate 1% among 390,000; Pol iota fluorescent replication assay, 10 min; Potency, µM (top dose mostly 115 µM), actives largely listed as inhibitors; Q9UNA4
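Fluorescent replication assay read twice, at 0 min and 10 min after adding 50 nM (final) substrate. Enzyme (10 nM) and compounds were first incubated 15 min at room temperature; enzyme-free buffer wells were negative controls.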
GLS inhibitor: inhibitors of human glutaminase (GLS); O94925; GLS enzymatic activity, qHTS titration; Potency, µM (titrated, usually from 45.5 µM), usual class: inhibitors; hit rate 0.21% among 410,000
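Enzyme dispensed in phosphate buffer (45 mM, pH 8.2, 0.02% Tween-20), compounds pinned in, then 1 mM L-glutamine solution and the glutamate oxidase–HRP–Amplex Red mix added; fluorescence read immediately and again after 30 min at room temperature.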
Large screens that a line does not name were inactive; ! = not active in a repeat. Most compounds without a hit are left out; they make up all but 2.4% or so of the library. The call rests on the fitted dose curve; in most records, active means well fitted inhibition curve with a large enough effect; inconclusive means small, poorly fitted or top-dose-only effect, or another doubt; inactive means no such curve, though single readings can be large or run the other way.

O=c1[nH]c(O)c(/C=C2\C=Nc3ccc(Br)cc32)[nH]1	Pol beta inh 20µM, POLH inh inconclusive
COc1ccccc1CCNC(=O)Cn1ccc2cc(S(=O)(=O)N3CCCCC3)ccc21	Pol kappa inh inconclusive, Pol iota inh 89µM
COc1cccc2nccc(/C=C/c3ccc(N(C)C)cc3)c12	Pol iota inh inconclusive (no result: Pol beta inh, POLH inh, GCN5L2 inh, GLS inhibitor)
COc1ccc(-c2cn3nc(N4CCCC(C(=O)Nc5ccc(C)c(C)c5)C4)sc3n2)cc1 (stereo unspecified)	none
O=C1c2cccc3cccc(c23)C(=O)N1CCN1CCN(C(=S)Nc2ccc(F)cc2)CC1	none (no result: POLH inh, Pol kappa inh, Pol iota inh, GLS inhibitor)
COC(=O)c1cc(C(=O)c2cc(F)ccc2O)cn2c(=O)c3c(C)c(C)sc3nc12	Pol beta inh 32µM, Pol iota inh inconclusive
CC(c1ccc(F)cc1)n1c(-c2ccc3ccccc3n2)n[nH]c1=S (stereo unspecified)	Pol iota inh inconclusive, GLS inhibitor 13µM
O=C(C1CC1)N1CCN(c2ccc(O)cc2)CC1	GLS inhibitor 10µM
COc1ccc(C(=O)N2c3ccccc3C(C)(c3ccc(Cl)cc3)CC2(C)C)cc1 (stereo unspecified)	none
Cc1cc2nc(CO)[nH]c2cc1C	none
Cc1cc(O)c(C(=O)/C=C/c2ccccc2O)c(=O)o1	POLH inh inconclusive
COc1cc(CNC(=O)c2cnc3c(-c4cccc(C)c4)c(C)nn3c2C)cc(OC)c1OC	none
CCN1/C(=C/c2ccc3cc(C)ccc3[n+]2CC)Sc2cc(C)ccc21	Pol beta inh inconclusive, POLH inh inconclusive, Pol iota inh inconclusive
O=C(O)C1C(c2ccccc2)C(C(=O)OCc2ccco2)C1c1ccccc1 (stereo unspecified)	Pol beta inh inconclusive, POLH inh 79.4µM, Pol iota inh inconclusive
CCCn1c(COc2cccc(C)c2)nc2ccccc21	none
COc1ccc(NS(=O)(=O)c2cccc(C(=O)N/N=C(/C)c3ccc(-n4ccnc4)cc3)c2)cc1	Pol iota inh 40µM (no result: Pol beta inh, GCN5L2 inh)
Cc1occc1C(=O)Nc1sc2c(c1C(N)=O)CCCCC2	Pol iota inh inconclusive
Cc1ccc2nc3n(c2c1)CCCN3	none (no result: Pol beta inh)
COc1cc(SSc2cc(OC)cc([N+](=O)[O-])c2N)c(N)c([N+](=O)[O-])c1	GCN5L2 inh 15.8µM, GLS inhibitor inconclusive
CC1CCCC(NC(=O)COC(=O)c2ccc([N+](=O)[O-])o2)C1C (stereo unspecified)	Pol iota inh inconclusive (no result: Pol beta inh)
Cc1cc(N(C)C)cc(C)c1/C=C/c1cc[n+](C)c2ccccc12	none (no result: Pol beta inh, POLH inh, GCN5L2 inh, GLS inhibitor)
Oc1cc2c(c(Cl)c1O)CCNC[C@H]2c1ccccc1	none (no result: Pol beta inh, POLH inh, GCN5L2 inh, Pol iota inh, GLS inhibitor)
COc1ccc(CNC(=O)C2CCN(S(=O)(=O)c3cccc4nonc34)CC2)cc1OC	none
N#Cc1nc(N2CCCCC2)nc(N2CCCCC2)n1	none (no result: Pol beta inh, POLH inh, GCN5L2 inh, GLS inhibitor)
CS(=O)(=O)c1nsc2nc(=O)c(/C=C3\C=Nc4ccccc43)c(N)n12	POLH inh inconclusive
Cc1cc(C)c(NC(=O)CN2C(=O)c3cccnc3Oc3ccc(C)cc32)c(C)c1	Pol beta inh inconclusive, Pol iota inh 89µM, GLS inhibitor inconclusive
Cc1cc(C)c2oc(-c3ccc(C)c(NC(=O)/C=C/c4ccco4)c3)nc2c1	Pol beta inh inconclusive, POLH inh inconclusive, Pol iota inh 22µM
CCOc1ccc(NC(=O)CSc2nnc(-c3ccccc3)n2N)cc1	Pol beta inh 22.4µM, POLH inh inconclusive
CCN1CC2=C(OC(N)=C(C#N)C2c2cccs2)/C(=C\c2cccs2)C1 (stereo unspecified)	Pol iota inh 39.8µM
COc1ccc(C(CC(=O)N2CCCC(C)C2)c2c(OC)cc(OC)c3c(-c4ccccc4)cc(=O)oc23)cc1 (stereo unspecified)	Pol beta inh 35µM, POLH inh 25µM, Pol kappa inh 79µM, Pol iota inh 50µM, GLS inhibitor inconclusive
O=C(Nc1cccc2cccnc12)c1c(Cl)cc(Cl)cc1Cl	none (no result: Pol beta inh, POLH inh, GCN5L2 inh, GLS inhibitor)
CC1=C[C@@H](O)CC(C)(C)[C@@H]1/C=C/C(C)=C/C=C/C(C)=C/C=C/C=C(C)/C=C/C=C(C)/C=C/C1=C(C)C[C@H](O)CC1(C)C	none (no result: Pol beta inh, POLH inh, Pol iota inh)
CC12CCC(/C(=N/O)C1=O)C2(C)C (stereo unspecified)	none (no result: Pol beta inh, POLH inh, GCN5L2 inh, GLS inhibitor)
O=c1c2c(nc3c(-c4ccccc4)c[nH]n13)CCC2	Pol iota inh inconclusive
COc1cc(/C=N\NC(=O)c2ccc(-c3ccccc3)cc2)cc(Br)c1O	Pol beta inh 40µM, POLH inh inconclusive, Pol iota inh inconclusive
CC(=O)N1c2ccc(S(=O)(=O)NCC3CCC(C(=O)Nc4cccc(C)c4C)CC3)cc2CC1C (stereo unspecified)	Pol beta inh 22.4µM, Pol iota inh inconclusive
O=c1oc2c(O)c(O)cc3c(=O)oc4c(O)c(O)cc1c4c23	Pol beta inh 0.16µM, POLH inh 0.79µM, GCN5L2 inh inconclusive, Pol kappa inh 0.79µM!, Pol iota inh 1.1µM!, GLS inhibitor 2.8µM!
Cc1ccn2c(NC3CCCC3)c(-c3ccsc3)nc2c1	GLS inhibitor 7.08µM
COc1ccc(NC(=O)c2ccc3c(=O)n4nc(Nc5ccccc5C)sc4nc3c2)cc1	Pol beta inh 3.98µM, POLH inh inconclusive
C=Cc1ccc(Cn2c(C(=O)O)c(CNC3CCCCC3)c3ccc(OC)cc32)cc1	Pol beta inh 35µM, POLH inh inconclusive, GCN5L2 inh inconclusive, Pol iota inh inconclusive
O=C1CSC(=S)N1c1ccccc1	none (no result: Pol beta inh, GCN5L2 inh)
